Shown are actives, neighbours in structure and some others; about 2.4% of the full set was active somewhere.
NTMT1 inh: NTMT1 methyltransferase inhibition. Potency, µM (titrated, usually from 114 µM), for the others: top-dose activity change, negative = inhibition, usual class: inhibitors. Q9BV86. hit rate 2.5% among 59,000. NTMT1 MTase-Glo SAH luminescence, purified enzyme;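 note: plate controls were DMSO vehicle for no effect and no enzyme for full effect; nearly all actives have a fitted effect of over 65% in size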
Target sequence (Q9BV86 whole entry, looked up): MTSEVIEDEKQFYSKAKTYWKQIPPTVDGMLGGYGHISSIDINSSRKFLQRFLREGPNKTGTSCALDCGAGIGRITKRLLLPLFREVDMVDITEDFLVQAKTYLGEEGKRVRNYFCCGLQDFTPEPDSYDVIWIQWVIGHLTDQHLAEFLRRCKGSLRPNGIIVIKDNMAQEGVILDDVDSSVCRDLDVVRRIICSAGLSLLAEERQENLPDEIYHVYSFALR
HTT-AS promoter: activates huntingtin-antisense promoter activity | HEK293 HTT-AS promoter firefly luciferase reporter, 24 h; response scale: percent change from vehicle, -100% = no light | Potency, µM (highest dose often 57.5 µM), without a hit: at the highest dose activity change, positive = activation, actives largely listed as activators | hit rate 0.24% among 48,000; note: nearly all actives have a fitted effect of over 55% in size
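HEK293 Fluc reporter, 2,500 cells/well, 24 h pre-culture; cpds up to 57.5 uM final, 24 h 37 degrees C; Dual-Glo, 10 min RT; normalized vehicle = 0%, zero RLU = -100%.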
HTT promoter inh: inhibits huntingtin promoter activity; HEK293 HTT promoter firefly luciferase reporter, 24 h; AID 1508623; Potency, µM (top dose mostly 57.5 µM), for inactives: at the highest dose activity change, negative = inhibition, most hits filed as inhibitors; hit rate 0.93% among 48,000; note: nearly all actives have a fitted effect of over 50% in size
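HEK293 Fluc reporter, 2,500 cells/well, 24 h pre-culture; cpds up to 57.5 uM final, 24 h 37 degrees C; Dual-Glo, 10 min RT; normalized vehicle = 0%, zero RLU = -100%.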
Numbers without * were called inactive; ? = inconclusive; . = no result shown; ! = not active in a repeat; [ ] = another dose, or the depositor's remark. Calls come from the whole dose curve; as a rule, active = well fitted curve in the direction sought with a large enough effect; inconclusive = small, poorly fitted or top-dose-only effect, or another doubt; inactive = no such curve, though single readings can be large; an effect the other way counts as inactive or inconclusive. Potency is the fitted concentration of half-maximal effect.

SMILES | NTMT1 inh | HTT-AS promoter | HTT promoter inh
COc1ccc(CC2=NN3C([C@@H](CCc4ccccc4)[C@@H](C)O)=NC(C)C3C(=O)N2)cc1OC (stereo not given in full) | ? | 7.7µM* | 45%
C[N+](C)([O-])CCNc1ccc(NCC[N+](C)(C)[O-])c2c1C(=O)c1c(O)ccc(O)c1C2=O | ? | -24% | -6%
CC(C)c1ccccc1-c1nc(NCc2ccc(-c3cccnc3)cc2)c2sccc2n1 | 9% | . | .
CC1CCC/C=C/C(=O)c2c(O)cc(O)cc2CC(=O)O1 (stereo not given) | -8%[57.5 µM] | . | .
COc1ccc(C(=O)OC2C3C=COC(OC4OC(CO)C(O)C(O)C4O)C3C3(CO)OC23)cc1OC (stereo not given) | 3%[29.8 µM] | . | .
Cc1ccc(C)c(NC(=O)n2ncc3cc(Cl)ccc32)c1 | -11% | ? | 20%
O=C1OC(COc2ccccc2[N+](=O)[O-])CC1Cc1ccccc1 (stereo not given) | 5% | . | .
CCOC(=O)C1CCCN(C(=O)c2cc3c(=O)[nH]c4ccc(C)cc4c3s2)C1 (stereo not given) | 4% | -17% | -30%
C=C(c1ccc(C(=O)O)cc1)c1cc2c(cc1C)C(C)(C)CCC2(C)C | 112µM*! | -10% | -3%
CN1CCN(C(=O)c2cccc(-c3ccc(CNc4ccc(N5CCN(C(=O)OC(C)(C)C)CC5)cc4)o3)c2)CC1 | -27% | . | .
CCNC(=O)c1ccc2c(c1)sc1nc(-c3cccc(OC)c3)cn12 | ? | ? | 14%
O=c1[nH]cnc2c1ncn2[C@@H]1O[C@H](CO)[C@@H](O)[C@H]1O | 3%[57.5 µM] | 4% | 4%
CC1(C)C(=O)C(C)(C)c2cc(C(=O)Nc3ccc(C(=O)O)cc3)ccc21 | 5%[57.5 µM] | . | .
O=C(Nc1ncc(Cc2ccc(C(F)(F)F)cc2)s1)c1ncc(-c2ccccc2)[nH]1 | 10%[57.5 µM] | . | .
COc1cccc(CNS(=O)(=O)c2ccc(N3CCCCS3(=O)=O)cc2)c1 | -1% | -18% | 16µM*
O=C(Nc1cncc(-c2cccnc2)c1)c1cccs1 | -2% | . | .
COc1cccc(CNc2ccc(S(=O)(=O)Nc3cccc4ccccc34)cc2)c1O | 4% | . | .
O=C(Nc1ccc(Cl)cc1)c1cc(S(=O)(=O)N2CCCc3ccccc32)ccc1F | -7% | -46% | 25µM*
CCOc1ccc(-n2nc3ccc(NC(=O)COc4ccccc4)cc3n2)cc1 | ? | -43% | ?
Cc1cc(C(=O)Nc2cccc(C(=O)Nc3cccc(C(F)(F)F)c3)c2)on1 | 3%[57.5 µM] | . | .
Cc1ccc2nc(-c3ccccn3)c(Nc3ccccc3C)n2c1 | 9% | -75% | 35µM*
COc1ccc(NS(=O)(=O)c2ccc(-n3cccn3)cc2)cc1OC | 14% | -90% | 7.9µM*
Cc1cc(C)n2ncc(C(=O)Nc3ccc(Br)cc3)c2n1 | 11%[57.5 µM] | . | .
COc1ccc(Cl)cc1N=C1NC(=O)CC(C(=O)Nc2ccccc2C(F)(F)F)S1 (stereo not given) | 14% | -23% | ?
CC(=O)Nc1ccc(NC(=O)c2cnn3c(C)cc(C)nc23)cc1 | -16% | . | .
SMILES | NTMT1 inh | HTT-AS promoter | HTT promoter inh
CCOc1ccc(NC(=O)CN2CCSc3ccc(S(=O)(=O)N4CCCC4)cc32)cc1 | -7% | -39% | 25µM*
CN1CCCN(C(=O)c2cccc(-c3ccc(/C=C4/C(=O)Nc5ccc(Cl)cc54)o3)c2)CC1 | 11µM* | . | .
COCCCNC(=O)Cn1c(=O)n(Cc2ccc(C(=O)NCc3ccc(C)cc3)cc2)c(=O)c2ccccc21 | 79µM* | -14% | 3%
Cc1ccc(-c2cc(NC(=O)COc3ccc(Cl)c(C)c3)on2)cc1 | -5% | 33% | 1%
Nc1ncnc2c1c(-c1cccc(OCc3ccccc3)c1)cn2C1CC(CN2CCCC2)C1 (stereo not given) | 13µM* | -12% | -27%
CC(=O)Nc1sc2c(c1-c1ccc(N3CCN(C(C)=O)CC3)nc1)CCNC2 | -7% | . | .
CN1C(N)=N[C@](C)(c2cc(NC(=O)c3ccc(F)cn3)ccc2F)CS1(=O)=O | -8% | . | .
Cc1ccc(S(=O)(=O)Nc2cc(C(=O)Nc3nc(-c4ccccc4)cs3)ccc2Cl)cc1 | 1%[57.5 µM] | . | .
